# Results published in PubChem BioAssay AID485297 (National Center for Advancing Translational Sciences (NCATS), 2010).
# The whole screen tested about 320,000 compounds, of which about 9,100 (2.8%) were called active. Not shown: some 3% with an inconclusive outcome. The list comes from a sample in which actives are over-represented; it also holds similar structures and randomly drawn compounds. Values without a mark were called inactive. Calls follow the shape of the dose curve; as a rule, active = well fitted activation curve with a large enough effect; inconclusive = small, poorly fitted or top-dose-only effect; inactive = no such curve, though single readings can be large or run the other way.
# Assay: qHTS Assay for Rab9 Promoter Activators; also: nearly all actives have a fitted effect of over 60% in size; as to activation, negative = inhibition: % of control where 0% means no effect
# Details: Huh7 Rab9 promoter-luciferase reporter, luminescence, 24 h; series mostly up to 9.22 µM; activation, negative = inhibition: at the top concentration
# How it was run: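 Measured in stably transfected Huh7 cells bearing a Rab9 promoter–luciferase construct: 24 h compound treatment at 37 °C, followed by luminescence detection.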
# Potency is read from the fitted curve at half-maximal effect.
Compound,"activation, negative = inhibition",Potency
COC(=O)c1ccc(C)c(NC(=O)C2CC(=O)N(C3CCCC(C)C3C)C2)c1 (centres undefined),-3.82%,–
CCc1c(C)nc2cc(C)[nH]n2c1=O,1.24%,–
O=C(Nc1ccc(O)cc1)c1ccc(NC(=O)c2ccco2)cc1,29.1%,–
O=C(Nc1ccccc1N1CCOCC1)c1csc2c1CCCC2,3.79%,–
CN(CC(=O)NC1CCN(Cc2ccccc2)CC1)S(=O)(=O)c1ccc(Cl)s1,-4.41%,–
COc1ccc(C(=O)Nc2ccc3c(c2)OCO3)cc1OC,–,4470 nM (active)
Cc1ccc(NC(=O)CCCNC(=O)c2ccc(Cl)cc2)cc1S(=O)(=O)N1CCCCC1,0.323%,–
COc1cc(OC)cc(C(=O)NCC(=O)N2CCCCCCC2)c1,1.42%,–
COc1ccc(OCCNC(=O)c2cc(C3CC3)nc3c2cnn3C(C)C)cc1,-7.29%,–
COc1ccc(-n2c(-c3ccc(OC)c(OC)c3)n[nH]c2=S)cc1,0.467%,–
COc1ccc(CNC(=O)c2cc(=O)c3c(C)cc(C)cc3o2)cc1,-1.78%,–
Cc1ccc(Nc2ncnc3c2cnn3C)c(C)c1,4.52%,–
COCCn1c(C)cc(C2=NNC(=Nc3ccc(F)cc3)SC2)c1C,–,3550 nM (active)
CCOC(=O)N1CCN(C(=O)COC(=O)c2cccc(S(C)(=O)=O)c2)CC1,0.715%,–
CC1CCN(c2ccc(-c3ccc(NC(=O)c4ccco4)cc3)nn2)CC1,–,3550 nM (active)
COc1ccc(C(=O)OCC(=O)N2CC(=O)Nc3ccccc32)cc1Br,-0.57%,–
COc1ccccc1N1CC(C(=O)NCCN2C(=O)S/C(=C\c3cccnc3)C2=O)CC1=O (centres undefined),-3.77%,–
Cc1ccc(NC(=O)Cn2c(C)csc2=O)cc1,6.72%,–
O=C1N/C(=N\N=C\c2ccco2)SC1Cc1ccc(F)cc1 (centres undefined),0.456%,–
O=C(OCC(=O)N1CCCC1)c1ccc(Cl)nc1,-0.804%,–
COc1cc(/C=C2\SC(=O)NC2=O)ccc1OCc1ccc(Cl)nc1,-1.24% [at 1.84 µM],–
CC(C)CNC(=O)CC(NCC(C)C)C(=O)O (centres undefined),1.69%,–
O=C(Nc1ccncc1)c1cc2ccccc2o1,28.1%,–
N#Cc1ccc(C2N=C(c3ccccc3)NO2)cc1 (centres undefined),–,1780 nM (active)
NS(=O)(=O)c1ccc2nc(NC(=O)CS(=O)(=O)c3ccc(F)cc3)sc2c1,7.22%,–
CCCn1nc(C(=O)NNC(=O)CCOc2ccccc2OCC)c2ccccc2c1=O,-1.1%,–
O=[N+]([O-])c1ccc2nc(-c3ccccn3)[nH]c2c1,–,2510 nM (active)

Compound,"activation, negative = inhibition",Potency
Cc1ccccc1NC(=O)C1CCN(C(=O)NC2CCCCC2)CC1,-3.27%,–
Nc1c(N(CCCO)C(=O)C2CCCC2)c(=O)[nH]c(=O)n1Cc1ccccc1,1.33%,–
CC(=O)c1c(C)[nH]c(C(=O)OCC(=O)Nc2c(C)cccc2C)c1C,-11.3%,–
CCN(CC)S(=O)(=O)c1ccc(-c2cn3ccc(C)cc3n2)cc1,–,2240 nM (active)
CN1CCN(c2ccc(NC(=O)c3cc(Cl)c4c(c3)OCCO4)cc2)CC1,-0.801%,–
CCC(=O)Nc1ccc(-c2ccc(N3CCCCC3)nn2)cc1,–,1580 nM (active)
CC(=O)Nc1cc2ccc(OC(C)=O)cc2oc1=O,3.39%,–
CC1CCN(C(=O)COC(=O)CCC(=O)c2cccs2)CC1,-6.38%,–
O=C(c1ccc(F)cc1)n1cc(C(=S)N2CCOCC2)c2ccccc21,-0.854%,–
Cc1nnc2n1N=C(c1ccccc1)CS2,-13.1%,–
CCc1ccc(N(CC(=O)NCc2cccnc2)S(=O)(=O)c2ccccc2)cc1,–,3550 nM (active)
Cc1ccc2cc(/C=N/Nc3ccc(C(=O)O)cc3)c(Cl)nc2c1,–,1260 nM (active)
CC(C)OCCCNC(=S)N1CCC(C(=O)c2ccc3c(c2)OCCO3)CC1,-2.99%,–
COC(=O)Cc1ccc(OC(=O)C2CCN(S(=O)(=O)c3ccc(OC)c(OC)c3)CC2)cc1,-2.26%,–
COc1ccc(-c2nnc(SCC(=O)c3cccs3)o2)c(OC)c1,–,1120 nM (active)
CC(C)(C)OC(=O)NCCCCCNC(=O)c1nc[nH]c1C(=O)NCc1ccccc1,-5.73%,–
CCn1c(SCC(=O)NCC2CCCO2)nc2ccccc21 (centres undefined),-4.36%,–
Cc1[nH]n(C)c(=O)c1C(=O)c1c(-c2c(Cl)cccc2Cl)noc1C,-6.11%,–
Nc1ccn(CC(=O)N2CCN(c3ccccn3)CC2)c(=O)n1,-3.9%,–
O=C(CN1C(=O)c2ccccc2S1(=O)=O)N1CCc2ccccc21,-38.7%,–
O=C(COc1ccccc1Cl)N1N=C(c2cccs2)CC1c1ccco1 (centres undefined),0.112%,–
O=C(Nc1ccc(Br)cc1)C1CCC(=O)N1Cc1ccccc1Cl (centres undefined),-2.51%,–
COc1ccc(C(C)(C)C)cc1NC(=O)CCN1C(=O)C2CCCCC2C1=O (centres undefined),1.11%,–
Cc1cc(CN(C)C(=O)c2cc(COc3ccc(C)c(C)c3)on2)n[nH]1,–,2000 nM (active)
COc1cccc(-c2nc(CS(=O)CC(=O)NCc3ccc(F)cc3)c(C)o2)c1 (centres undefined),-0.564%,–
O=C(COC(=O)c1cccc(Cl)c1)NC1CCCCCCC1,0.046%,–
O=C(CCSc1ccccc1)N1CCN(c2ccccc2F)CC1,–,3550 nM (active)
